Screening results deposited in PubChem by several laboratories.
IDE act = human IDE activators in live cells, primary screen, fluorescence polarization, HEK cells, FAbeta-B substrate. Insulin-degrading enzyme (Homo sapiens), P14735. FAbeta-B cleavage; 0% vehicle, 100% cell-free pure enzyme wells. activation, % at 5.96 µM. 340,000 tested, 0.073% active. AID 493087, 2011;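 active = activation above the mean of all tested compounds plus 3 SD, set per screening campaign, cut at about 17% in these data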
IDE inh = human IDE inhibitors in live cells, primary screen, fluorescence polarization, HEK cells, FAbetaB substrate; Insulin-degrading enzyme (Homo sapiens), P14735; FAbetaB cleavage; inhibition, % at 5.59 µM; 320,000 tested, 0.41% active; AID 434962, 2010;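 active = percent inhibition above the average of all tested compounds plus 3 SD, set per screening campaign, cut at about 16% in these data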;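 also: IDE supplied by intact live HEK cells; FP after avidin binding of uncleaved biotin substrate so inhibition keeps polarization high; 0% = DMSO wells and 100% = 60 µM reference IDE inhibitor Ii1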
Cardiac RTF inh = cardiac RTF calcium sensitivity inhibitors, primary screen, biochemical, IANBD-TnC fluorescence, EC70 calcium; Troponin I, cardiac muscle (Homo sapiens) + Troponin T, cardiac muscle (Homo sapiens) + …; IANBD-labeled cardiac RTF, Ca2+ fluorescence; inhibition, % at 7.15 µM; 340,000 tested, 0.12% active; AID 493244, 2011;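 active = inhibition above the mean inhibition of all tested compounds plus 3 SD, cut at about 17% in these data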;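 also: assay run at fixed EC70 calcium of 1.6 mM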
CRFR2-BP ag = agonists of CRF-BP/CRF-R2 complex, primary screen, cell-based, HEK293, calcium dye fluorescence, uHTS | calcium dye fluorescence (FLIPR); percent of saturating CRF peptide response | 350,000 tested, 0.46% active | activation, % at 13.2 µM;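 active = activation of at least 50%, plus an integration ratio under a set limit after plate pattern correction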;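 also: plate controls were neutral control wells without compound for no effect and CRF at EC100 for full effect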
CRFR2-BP antag = antagonists of CRF-BP/CRF-R2 complex, primary screen, cell-based, HEK293, calcium dye fluorescence, uHTS; CRF-induced calcium fluorescence; inhibition, % at 11.8 µM; 350,000 tested, 0.59% active; AID 588475, 2011;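 active = inhibition of the ligand-induced calcium signal above about 50% at the single tested concentration, limit read from the data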
RTF Ca sens act = cardiac RTF calcium sensitivity activators, primary screen, biochemical, IANBD-TnC fluorescence, EC20 calcium; Troponin I, cardiac muscle (Homo sapiens) + Troponin T, cardiac muscle (Homo sapiens) + …; 340,000 tested, 0.24% active; IANBD-labeled TnC RTF fluorescence at EC20 calcium; 0% EC20 calcium, 100% full calcium; activation, % at 7.2 µM;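 active = activation above the mean over all tested compounds plus 3 SD, cut at about 30% in these data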;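 also: rise in fluorescence read as greater calcium sensitivity of cardiac thin filaments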
Numbers without * were called inactive; nt = no result given. A selection: hits, their analogues and other compounds. The true share with any hit is near 1.5%.

SMILES	IDE act	IDE inh	Cardiac RTF inh	CRFR2-BP ag	CRFR2-BP antag	RTF Ca sens act
CCOC(=O)Cc1csc(NC(=O)c2ccc3ncsc3c2)n1	1.3	0.0	-2.2	0.6	-4.1	-3.0
O/N=C(\CN1CCCCC1)c1ccccc1	1.3	1.5	-7.0	1.2	8.6	3.4
N#CC(C#N)=C1C=CC=CN1/C(=C\c1ccco1)C(=O)c1ccc(Cl)cc1	-4.7	11.3	-19.7	60.6*	-88.0	1.3
CCn1nc(C)cc1-c1nnc(SCC(=O)Nc2ccccc2)n1CCCOC	6.1	4.1	-4.4	2.1	-0.2	1.1
CCOC(=O)c1ccccc1-n1nnnc1C	5.1	-5.7	6.8	-1.9	9.1	124.1*
Cc1ccc2c(CC(=O)Nc3sccc3C(N)=O)coc2c1	-3.6	8.1	-7.0	94.7*	-57.9	-0.1
CSc1nc2ccc(S(=O)(=O)N3CCOCC3)cc2s1	1.0	-1.7	-16.6	-0.3	18.1	0.3
CCN1CCN(Cc2ccc(NC(=O)c3cc(NC(=O)N4CCNC4=O)cc(OC)c3)cc2C(F)(F)F)CC1	-3.5	-1.0	-2.2	0.4	-3.6	2.4
Cc1cccc(NC(=O)c2sc(NC(=O)COc3ccccc3)c(C#N)c2C)c1C	-0.8	0.0	6.5	7.5	19.1	-0.3
CSc1nnc(-c2sc(-c3ccccc3)nc2C)n1C	5.7	1.9	4.6	0.1	55.3*	-1.6
COc1ccc(NC(=O)Nc2ccc(O)c3ccccc23)cc1	nt	11.5	nt	-4.7	50.4*	nt
NC(=O)CN1CCN(C(=O)NC2CCCCC2)CC1	1.7	5.4	-7.0	6.4	-8.1	-1.6
COC(=O)CC1C(=O)NCCN1C(=O)c1ccc(Cl)cc1 (stereo unspecified)	5.3	3.5	-3.5	1.9	-4.7	-6.7
COc1cccc(C2CCCN2Cc2nc(-c3cnccn3)no2)c1 (stereo unspecified)	6.7	4.0	-16.5	0.6	116.0*	1.4
CC(NC(=O)CC(c1ccccc1)c1cc(Cl)ccc1O)c1ccccc1 (stereo unspecified)	3.9	1.4	-1.5	-2.1	52.5*	-0.9
CN1CCN(NC(=O)NC2CCCCC2)CC1	-1.4	-1.4	-3.0	1.0	-4.1	-2.6
CCN1/C(=C\c2ccc3cc(C)ccc3[n+]2CC)Sc2cc(C)c(C)cc21	-169.5	nt	-103.8	114.3*	-157.0	58.0*
COc1cc(/C=N/O)ccc1Oc1ccc([N+](=O)[O-])cc1[N+](=O)[O-]	3.5	9.0	0.4	-1.4	-19.9	-2.4
Cc1cccc(Nc2nc(C)cc(C)c2C#N)c1	2.6	-0.4	-1.0	0.0	-3.2	0.5
O=C(N=C1SC2CS(=O)(=O)CC2N1c1cccc(Cl)c1Cl)C1CC1 (stereo unspecified)	2.5	2.2	8.8	-0.7	25.3	-3.2
CCOC(=O)c1sc(NC(=O)C2CC(=O)N(c3ccc4c(c3)OCCO4)C2)nc1C (stereo unspecified)	-6.3	-2.8	-3.6	0.5	-6.0	-0.6
O=C(CCC(=O)N1CCOc2ccc(Cl)cc21)NCc1ccccc1	-4.6	4.8	-4.4	243.4*	-85.2	2.2
CCOC(=O)C(=O)NN=C(c1ccccc1)c1ccccc1	-1.0	-0.4	5.5	-0.7	-5.1	3.1
O=C(CCCN=C1NS(=O)(=O)c2ccccc21)OCC(=O)c1ccccc1Cl	7.2	-4.9	1.0	-0.8	6.9	8.0
CC1c2[nH]c3ccccc3c2C[C@H]2C(=O)N(CCCN(C)C)CC(=O)N12 (stereo partly specified)	0.5	2.5	2.1	1.2	-2.0	2.3
SMILES	IDE act	IDE inh	Cardiac RTF inh	CRFR2-BP ag	CRFR2-BP antag	RTF Ca sens act
FC(F)(F)c1cc(CCN2CCNC[C@H]2Cc2cccc3ccccc23)cc(C(F)(F)F)c1	19.9*	4.3	-13.4	12.4	-16.8	13.3
Cc1ccc(CSC(Nc2ccc(F)cc2)=C(C#N)C#N)cc1	8.2	-1.2	-6.0	51.0*	71.8*	0.5
O=C(NCc1cccc(F)c1)c1cccc2c1C(=O)c1ccc(N3CCC(Cc4ccccc4)CC3)cc1S2(=O)=O	-1.8	4.3	-220.8	74.8*	-44.8	177.8*
CC(NC(=O)Nc1ccc(Cl)cc1)c1ccc2c(c1)OCO2 (stereo unspecified)	1.2	0.6	-0.5	-1.0	0.1	-1.2
C=CCN(CC=C)S(=O)(=O)c1ccc(C(=O)Nc2nnc(COC)o2)cc1	7.9	-1.5	10.9	-0.2	-8.6	4.3
CC(=O)c1cc(C#N)c(Oc2ccccc2)nc1C	-0.1	-0.9	-5.6	-6.4	25.3	-0.1
C[n+]1c(/C=C/c2ccc(O)cc2)ccc2ccccc21	-2.3	1.9	-3.1	5.8	-8.2	-4.3
Nc1nc(-c2ccccc2)c(N=Nc2cccc3ccccc23)s1	3.2	-2.1	-7.8	3.2	23.1	-1.8
Cc1cccc(C(=O)N2c3ccccc3C(=O)OC2c2ccc3c(c2)OCO3)c1 (stereo unspecified)	-1.4	-4.2	-6.1	2.2	75.2*	2.9
CC(C)NC(=S)N(CCc1ccncc1)C(C)C	1.2	-1.4	1.2	0.0	111.7*	2.4
CS(=O)(=O)N(Cc1ccccc1)c1ccc(C(=O)N2CCOCC2)cc1	-0.1	8.1	-0.6	123.1*	-50.4	3.7
CCN1CCN(C(=S)c2ccc(OCC(=O)N3CCOCC3)cc2)CC1	0.5	0.5	-7.8	1.2	3.4	2.7
Cc1ccc(-c2sc(-c3ccccc3)nc2CC(=O)Nc2ccccc2F)cc1	0.5	3.2	-2.2	127.5*	-195.2	2.5
O=C(CSc1nnc(Cc2cccs2)n1C1CC1)NC1CCS(=O)(=O)C1 (stereo unspecified)	-2.3	-0.5	2.5	1.2	-2.1	3.5
COc1ccc(CC(=O)Nc2ccc(S(=O)(=O)N(C)C3CCN(C)CC3)cc2)cc1	4.9	-6.1	-1.9	-0.2	-1.1	-1.4
c1ccc2c(c1)[nH]c1c(N3CCN(C4CCCCC4)CC3)ncnc12	-19.4	12.6	-8.6	-0.9	-1.6	-5.4
CCCc1cc(=O)[nH]c(SCC(=O)c2ccc3c(c2)OCCO3)n1	1.4	1.0	-0.4	5.9	24.6	0.2
Cc1cccc(C)c1N1CCN(C(=O)c2ccc3c(c2)OCO3)CC1	3.2	1.4	1.2	-0.1	61.1*	-2.8
CCOc1cccc(CN2CCC(Oc3ccc(C(=O)NCc4ccccn4)cc3)CC2)c1	2.1	3.6	-3.0	2.1	-20.0	-4.1
